High-throughput results: PubChem, National Center for Advancing Translational Sciences (NCATS)
nsP2pro inh: Primary qHTS for inhibitors of NSP2Pro chikungunya virus (CHIKV); 31,000 tested, 1.1% active; Potency, µM (doses to about 24.9 µM), for inactives: at the top dose activity change, negative = inhibition, most hits filed as inhibitors; FRET peptide cleavage, nsP2pro, fluorescence 1 h; AID 1964107, 2024; also: nearly all actives have a fitted effect of over 60% in size
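Recombinant nsP2pro (150 nM) was preincubated with compound 15 min at room temperature in 10 mM Tris-HCl pH 8.0, 0.01% Tween 20. Peptide 2 FRET substrate (2.5 uM) was then added and fluorescence read after 1 h. Seven-point series, up to 25 uM.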
nsP2 cell sec: Secondary cell base assay for inhibitors of NSP2Pro Chikungunya virus (CHIKV); shares compounds with nsP2pro inh; cell-based CHIKV nsP2 protease reporter assay; Potency, µM (titrated, usually from 51.1 µM), for inactives: at the highest dose activity change, negative = inhibition, hits mostly inhibitors; 450 tested, 10% active; also: nearly all actives have a fitted effect of over 70% in size
Target sequence (Q8JUX6 220-798 limits assumed): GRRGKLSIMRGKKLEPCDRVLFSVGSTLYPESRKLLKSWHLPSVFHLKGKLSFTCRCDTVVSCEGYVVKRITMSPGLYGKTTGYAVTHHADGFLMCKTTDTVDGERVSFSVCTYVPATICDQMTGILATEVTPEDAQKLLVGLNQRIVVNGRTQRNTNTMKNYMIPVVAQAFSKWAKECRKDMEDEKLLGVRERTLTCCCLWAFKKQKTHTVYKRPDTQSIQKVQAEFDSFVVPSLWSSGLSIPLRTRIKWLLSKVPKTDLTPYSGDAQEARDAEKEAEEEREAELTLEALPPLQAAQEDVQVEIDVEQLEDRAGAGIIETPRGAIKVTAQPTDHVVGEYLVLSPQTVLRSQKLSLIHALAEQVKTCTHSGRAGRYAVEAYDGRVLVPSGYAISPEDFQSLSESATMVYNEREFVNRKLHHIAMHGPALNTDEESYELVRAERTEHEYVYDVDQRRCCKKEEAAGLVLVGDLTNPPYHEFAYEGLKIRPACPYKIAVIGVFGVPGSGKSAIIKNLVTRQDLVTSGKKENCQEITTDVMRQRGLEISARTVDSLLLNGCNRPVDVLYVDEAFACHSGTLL
NSP2 full ctr: Selectivity profile for inhibitors of NSP2Pro chikungunya virus (CHIKV): Full length NSP2 enzyme counterscreen (CHIKV-NSP2); shares compounds with nsP2pro inh; Full-length CHIKV NSP2 protease enzymatic counterscreen; Potency, µM (series often up to 50.7 µM), for inactives: top-dose activity change, negative = inhibition, usual class: inhibitors; 410 tested, 39% active; AID 1964101, 2024; also: nearly all actives have a fitted effect of over 65% in size
Furin counter: Selectivity profile for inhibitors of NSP2Pro chikungunya virus (CHIKV): Human furin counterscreen. shares compounds with nsP2pro inh. 410 tested, 6% active. Recombinant human furin enzymatic counterscreen, fluorogenic substrate. Potency, µM (highest dose often 50.6 µM), for inactives: top-dose activity change, negative = inhibition, most hits filed as inhibitors
nsP2 NS23 pep: Selectivity profile for inhibitors of NSP2Pro chikungunya virus (CHIKV): Endogenous NS2/3 peptide Counterscreen. shares compounds with nsP2pro inh. Purified CHIKV nsP2 protease, endogenous NS2/3 peptide cleavage. Potency, µM (highest dose often 51 µM), for the others: at the highest dose activity change, negative = inhibition, actives largely listed as inhibitors. 410 tested, 34% active. AID 1964103, 2024; also: nearly all actives have a fitted effect of over 55% in size
Papain cs: Selectivity profile for inhibitors of NSP2Pro chikungunya virus (CHIKV): Papain Counterscreen. shares compounds with nsP2pro inh. purified papain protease activity, enzymatic inhibition. Potency, µM (titrated, usually from 51 µM), inactives show at the top dose activity change, negative = inhibition, hits mostly inhibitors. 410 tested, 5% active. AID 1964104, 2024
nsP2pro conf qHTS: Confirmatory qHTS for inhibitors of NSP2Pro chikungunya virus (CHIKV) | shares compounds with nsP2pro inh | CHIKV nsP2 protease enzymatic activity, qHTS | Potency, µM (doses to about 25.5 µM), for the others: at the highest dose activity change, negative = inhibition, actives largely listed as inhibitors | 410 tested, 43% active | AID 1964105, 2024; also: nearly all actives have a fitted effect of over 75% in size
HCV NS3 4A cs: Selectivity profile for inhibitors of NSP2Pro chikungunya virus (CHIKV): NS34A-HCV Counterscreen | HCV NS3/4A protease biochemical counterscreen | 410 tested, 20% active | Potency, µM (highest dose often 50.9 µM), most hits filed as inhibitors | AID 1964106, 2024 | shares compounds with nsP2pro inh; also: nearly all actives have a fitted effect of over 55% in size
Active calls of the source: *; i = inactive; ? = inconclusive; . = not tested or not shown; ! = repeats disagree; [ ] = another dose, or the depositor's remark. Many of the other results were omitted from the sample, so hits are more common in it than they were. Calls follow the shape of the full dose curve. % is scaled to controls: 0 for no effect and ±100 for the full control effect; potency is read from the fitted curve at half-maximal effect.

SMILES	nsP2pro inh	nsP2 cell sec	others
CN1CCN(C2=Nc3ccccc3Nc3ccc(Cl)cc32)CC1	2.4%	.
O=C(O)c1cccc(-c2noc(-c3ccccc3Cl)n2)c1	3.5%	.
CC(C)(C)OC(=O)N1CCN(c2ccc(NCc3ccc(-c4ccccc4F)o3)cc2)CC1	-5.9%	.
COc1ccc(CNc2nc(-c3ccco3)nn2S(=O)(=O)c2ccc3ccccc3c2)cc1OC	?	15.5%
COCC(=O)N1CCC(c2nn(-c3ccccn3)c(=O)[nH]2)CC1	-40.0%[39.2 µM]	.
O=C(N[C@H](c1ccccn1)C1CC(O)C1)c1ccc(Cn2cccn2)o1 (some centres undefined)	-10.9%	.
C/C(=C(\CCOP(=O)(O)O)SC(=O)c1ccccc1)N(C=O)Cc1cnc(C)nc1N	-8.4%[2.68 µM]	.
CCCCCCCCCCCCCCCCCCCC(=O)O	?	-23.1%	NSP2 full ctr=4.11µM*;Furin counter=-5.0%;nsP2 NS23 pep=-19.0%;Papain cs=20.6µM*;nsP2pro conf qHTS=2.83µM*;HCV NS3 4A cs=i
Cc1ccccc1-c1noc(-c2cccnc2NCc2ccco2)n1	-27.5%	.
C=C1CC[C@@]2(OC1)O[C@H]1CC3[C@@H]4CC=C5C[C@@H](O)C[C@@H](O[C@@H]6OC[C@H](O)[C@H](O)[C@H]6O[C@@H]6O[C@@H](C)[C@H](O)[C@@H](O)[C@H]6O)[C@]5(C)C4CC[C@]3(C)[C@H]1[C@@H]2C (some centres undefined)	-10.0%[10 µM]	.
COc1ccc(-n2c(=O)[nH]c3cc(C(=O)NCc4ccc(Cl)cc4)sc3c2=O)nc1OC	9.8%	.
COC(=O)CC[C@@H]1N=C(c2ccccn2)c2cc(Br)ccc2-n2c(C)cnc21	-1.4%	.
C[C@@H]1O[C@@H](O[C@H]2[C@H](OC(=O)[C@]34CCC(C)(C)C[C@H]3C3=CCC5[C@@]6(C)CC[C@H](O[C@@H]7O[C@H](CO[C@@H]8OC[C@H](O)[C@H](O)[C@H]8O[C@@H]8OC[C@@H](O)[C@H](O)[C@H]8O)[C@@H](O)[C@H](O)[C@H]7O)C(C)(C)C6CC[C@@]5(C)[C@]3(C)C[C@H]4O)O[C@H](CO)[C@@H](O)[C@@H]2O)[C@H](O[C@@H]2O[C@H](CO)[C@@H](O)[C@H](O)[C@H]2O)[C@H](O)[C@H]1O[C@@H]1OC[C@@H](O)[C@H](O[C@@H]2OC[C@@H](O)[C@H](O)[C@H]2O)[C@H]1O (some centres undefined)	0.2%[2.68 µM]	.
O=C(O)c1cc(-c2c(-c3ccccc3)nn3ccccc23)n[nH]c1=O	13.1%	.
COc1ccccc1NC(=O)c1cc(-c2ccc(C)c(C)c2)nc2ccccc12	-3.8%	.
COc1ccc(C(=O)n2nc(-c3ccc(Cl)cc3)nc2NCc2ccco2)cc1	-14.2%	.
COc1cc(/C=C/C(=O)O[C@@H]2O[C@H](CO)[C@@H](O)[C@H](O)[C@H]2O)ccc1O	98.8%	.
S=C(NCCCc1cnc[nH]1)NCCCN(Cc1ccc(Cl)c(Cl)c1)c1ccccn1	i	.
CSc1nc(N)cc(Oc2ccc(-c3nc(Nc4cccc(C(F)(F)F)c4)n[nH]3)cc2)n1	64.2%	.
O=C(O)c1ccc(O)c2ncc(N3CCCN(CCCc4ccncc4)CC3)cc12	i	.
C[C@H](NC(=O)[C@H](Cc1ccccc1)NC(=O)OCc1ccccc1)C(=O)CF	?	-5.9%	NSP2 full ctr=?;Furin counter=0.9%;nsP2 NS23 pep=-9.6%;Papain cs=0.0461µM*;nsP2pro conf qHTS=?;HCV NS3 4A cs=i
COc1cccc(-c2nnnn2[C@H]2CO[C@H]3[C@@H]2OC[C@@H]3NC(=O)C2CCCCC2)c1	18.9%[39.2 µM]	.
O=C(Nc1ccc(N2CCC(N3CCCCC3)CC2)c(C(=O)O)c1)c1ccccc1	10.7µM*	-4.7%	NSP2 full ctr=2.91µM*;Furin counter=?;nsP2 NS23 pep=9.19µM*;Papain cs=-3.0%;nsP2pro conf qHTS=6.34µM*;HCV NS3 4A cs=1.83µM*
CCN(CC)C(=O)N[C@H]1C[C@@H]2c3cccc4[nH]cc(c34)C[C@H]2N(C)C1	22.4%	.
Cc1ccc(-c2ccc(=O)n(CC(=O)NCCc3ccccn3)n2)cc1	-3.4%	.
SMILES	nsP2pro inh	nsP2 cell sec	others
CC(C)c1ccccc1-c1nc2c(c(NCc3ccc(-c4cccnc4)cc3)n1)CNC2	i	.
COCCCNC(=O)c1ccc2nnc(Cc3ccc(Cl)cc3)n2c1	1.4%[39.2 µM]	.
Cc1ccc(S(=O)(=O)Nc2cnccc2C(=O)Nc2nc(-c3cccc(C)c3)cs2)cc1	3.4%	.
O=C(NC1CCCCC1)O[C@@H]1CO[C@H]2[C@@H]1OC[C@@H]2n1nnnc1-c1ccccc1	-3.9%[39.2 µM]	.
Cc1ccc(S(=O)(=O)/C=C/C#N)cc1	0.881µM*	?	NSP2 full ctr=0.919µM*;Furin counter=4.9%;nsP2 NS23 pep=4.61µM*;Papain cs=-5.5%;nsP2pro conf qHTS=0.283µM*;HCV NS3 4A cs=i
Cc1ccc(S(=O)(=O)c2ccc([N+](=O)[O-])o2)cc1	0.556µM*	?	NSP2 full ctr=1.46µM*;Furin counter=-10.9%;nsP2 NS23 pep=4.61µM*;Papain cs=?;nsP2pro conf qHTS=0.565µM*;HCV NS3 4A cs=i
Cc1ccc(S(=O)(=O)Nc2ccccc2C(=O)Nc2nc(-c3ccccc3)c(Br)s2)cc1	1.3%	.
Cc1cc(C(=O)N2CCC(OCCOc3ccc(F)cc3)CC2)nn1C	-6.4%	.
CCCNC(=O)N[C@@H]1CCC[C@@H](C(=O)N(CC)CC)CC(=O)N(C)C1	5.62µM*	8.6%	NSP2 full ctr=23.7µM*;Furin counter=?;nsP2 NS23 pep=16.8µM*;Papain cs=-3.1%;nsP2pro conf qHTS=8.19µM*;HCV NS3 4A cs=?
Cc1oc2c(cc(NS(=O)(=O)c3ccc(C(C)C)cc3)c3ccccc32)c1C(=O)OCc1ccccc1	-21.3%	.
CO/N=C(/C(=O)N[C@@H]1C(=O)N2C(C(=O)O)=C(CSC(=O)c3ccco3)CS[C@H]12)c1csc(N)n1	11.1µM*!	-7.9%	NSP2 full ctr=-5.0%;Furin counter=-5.2%;nsP2 NS23 pep=9.2%;Papain cs=?;nsP2pro conf qHTS=-9.6%;HCV NS3 4A cs=i
O=C(COc1ccccc1[N+](=O)[O-])N1CCN(CCc2ccncc2)CC1	?	9.3%
O=C(O)CSc1cc(NS(=O)(=O)c2ccc(Br)cc2)c2ccccc2c1O	1µM*	?	NSP2 full ctr=4.11µM*;Furin counter=-17.8%;nsP2 NS23 pep=1.83µM*;Papain cs=18.3µM*;nsP2pro conf qHTS=0.798µM*;HCV NS3 4A cs=?
COc1ccccc1C(=O)NCC(c1cccnc1)N1CCc2ccccc2C1 (centres undefined)	-16.6%	.
CC(C)(C)OC(=O)NCCOCCOCCOc1cccc(-n2ncc3c2CCCC3NC(=O)c2ccccn2)c1 (centres undefined)	2.1%	.
